Data from PubChem BioAssay AID1159580 (chemical genetic matrix, 2015).
“And” between values parts separate entries of the source, which are not always exact repeats. Equal values may be shown once. Hit rate of the full screen: of about 5,500 compounds, about 2,000 (36%) were called active. Roughly 18% stayed inconclusive and do not appear here. Rule as the data show it: active = normalized growth mostly below about 0.91 (no sharp cut-off); inconclusive = no clear call, values can overlap the other calls; inactive = mostly above about 0.92. The list shows a part of the results.

Assay: chemical genetic growth profiling, strain panel (AID 1159580);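 also: tested at 20 µM; growth read once vehicle control cultures reached saturation at 30 °C; 1 = growth at the plate median or of vehicle wells; lower values mean less growth of the strain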
Details: S. cerevisiae deletion strains, growth OD

Measured: normalized growth

CCCCN(CC)c1c([N+](=O)[O-])cc(C(F)(F)F)cc1[N+](=O)[O-]
inactive: locus YAL013W, strain DEP1, hits give low values 1.01 | locus YAL021C, strain ccr4, hits give low values 0.998 | locus YAL026C, strain drs2, hits give low values 1.02 | locus YAL030W, strain snc1, hits give low values 1.02 | locus YBL061C, strain skt5, hits give low values 1 | locus YBR009C, strain hhf1, hits give low values 1 | locus YBR021W, strain FUR4, hits give low values 1.03 | locus YBR023C, strain chs3, hits give low values 1.01 | locus YBR171W, strain sec66, hits give low values 1.03 | locus YBR229C, strain ROT2, hits give low values 0.999 | locus YBR231C, strain swc5, hits give low values 1 | locus YBR279W, strain paf1, hits give low values 1.01 | locus YCL011C, strain gbp2, hits give low values 1 | locus YCL016C, strain dcc1, hits give low values 1.01 | locus YCL029C, strain bik1, hits give low values 1.02 | locus YCL061C, strain MRC1, hits give low values 1.01 | locus YCL069W, strain vba3, hits give low values 1.02 | locus YCR088W, strain abp1, hits give low values 1.01 | locus YDL005C, strain med2, hits give low values 1.02 | locus YDL035C, strain GPR1, hits give low values 1.02 | locus YDL040C, strain nat1, hits give low values 1.01 | locus YDL074C, strain BRE1, hits give low values 1.03 | locus YDL101C, strain DUN1, hits give low values 1.01 | locus YDL134C, strain PPH21, hits give low values 1.01 | locus YDL185W, strain tfp1, hits give low values 1.03 | locus YDL192W, strain arf1, hits give low values 1.02 | locus YDR001C, strain nth1, hits give low values 1.01 | locus YDR069C, strain doa4, hits give low values 1 | locus YDR101C, strain arx1, hits give low values 1.01 | locus YDR137W, strain rgp1, hits give low values 0.98 | locus YDR150W, strain NUM1, hits give low values 1.01 | locus YDR159W, strain sac3, hits give low values 1 | locus YDR162C, strain NBP2, hits give low values 1.02 | locus YDR195W, strain ref2 1.01 | locus YDR297W, strain sur2, hits give low values 1 | locus YDR318W, strain mcm21, hits give low values 1.01 | locus YDR334W, strain swr1, hits give low values 1.02 | locus YDR335W, strain msn5, hits give low values 1.02 | locus YDR388W, hits give low values 1.01 | locus YDR392W, strain spt3, hits give low values 1.01 | locus YDR502C, strain sam2, hits give low values 1.01 | locus YEL003W, strain gim4, hits give low values 1.02 | locus YEL037C, strain rad23, hits give low values 1.01 | locus YEL061C, strain CIN8 (second series), hits give low values 1.03 | locus YEL061C, strain CIN8, hits give low values 1.01 | locus YER015W, strain faa2, hits give low values 1.02 | locus YER016W, strain bim1, hits give low values 1.01 | locus YER110C, hits give low values 1.02 | locus YER111C, strain swi4, hits give low values 1.01 | locus YER155C, strain BEM2 (second series), hits give low values 1.03 | locus YER155C, strain BEM2, hits give low values 1.01 | locus YER167W, strain BCK2, hits give low values 1.01 | locus YFR010W, strain ubp6, hits give low values 1.02 | locus YGL078C, strain dbp3, hits give low values 1.01 | locus YGL086W, strain mad1, hits give low values 1.01 | locus YGL167C, strain pmr1, hits give low values 1.01 | locus YGL173C, strain kem1, hits give low values 1.01 | locus YGL227W, strain vid30, hits give low values 1.01 | locus YGL240W, strain doc1, hits give low values 1.02 | locus YGL248W, strain PDE1, hits give low values 1 | locus YGL253W, strain hxk2, hits give low values 1.02 | locus YGR078C, strain PAC10, hits give low values 1.01 | locus YGR135W, strain pre9, hits give low values 1.01 | locus YGR229C, strain SMI1, hits give low values 1.02 | locus YGR252W, strain gcn5, hits give low values 1.05 | locus YHR013C, strain ard1, hits give low values 1.06 | locus YHR027C, strain rpn1, hits give low values 1.03 | locus YHR030C, strain SLT2, hits give low values 1.01 and 1.08 | locus YHR079C, strain IRE1 (second series), hits give low values 1.01 | locus YHR079C, strain IRE1, hits give low values 1.03 | locus YHR094C, strain hxt1, hits give low values 1.01 | locus YHR129C, strain ARP1, hits give low values 1.01 | locus YHR142W, strain chs7, hits give low values 1.02 | locus YHR200W, strain rpn10, hits give low values 1.01 | locus YIL066C, strain RNR3, hits give low values 1.01 | locus YIL073C, strain SPO22, hits give low values 1.02 | locus YIL125W, strain kgd1, hits give low values 1.01 | locus YIR030C, strain dcg1, hits give low values 1.01 | locus YJL092W, strain hpr5, hits give low values 1.01 | locus YJL095W, strain BCK1 (second series), hits give low values 1.01 | locus YJL095W, strain BCK1, hits give low values 0.996 and 1.05 | locus YJL115W, strain asf1, hits give low values 1.01 | locus YJL129C, strain trk1, hits give low values 1.01 | locus YJL134W, strain LCB3, hits give low values 1.01 | locus YJL154C, strain vps35, hits give low values 1.02 | locus YJL164C, strain tpk1, hits give low values 1.01 | locus YJL166W, strain qcr8, hits give low values 1 | locus YJL168C, strain set2, hits give low values 1.01 | locus YJL187C, strain SWE1 (second series), hits give low values 1.01 | locus YJL187C, strain SWE1, hits give low values 1.01 | locus YJR043C, strain POL32, hits give low values 1.02 | locus YJR066W, strain TOR1, hits give low values 0.992
